Screening results from PubChem BioAssay.
Only some compounds are listed: those with a hit (about 3.8% of all), similar ones and a draw of the others.
PfM18AAP inh-1: PfM18AAP enzyme inhibition | recombinant PfM18AAP, H-Glu-NHMec fluorogenic cleavage | hit rate 1.2% among 290,000 | inhibition, % at 7.35 µM;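 active = inhibition above the campaign mean inhibition over all tested compounds plus 3 SD, cut at about 28% in these data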
PAFAH1B2 FP inh: PAFAH1B2 (human) inhibition. inhibition, % at 3.39 µM. AID 492953. recombinant PAFAH1B2, FP-rhodamine activity probe, fluorescence polarization. hit rate 1.2% among 340,000;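 active = inhibition above the mean of all tested compounds plus 3 SD, cut at about 24% in these data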
Target sequence (P68402 whole entry, looked up): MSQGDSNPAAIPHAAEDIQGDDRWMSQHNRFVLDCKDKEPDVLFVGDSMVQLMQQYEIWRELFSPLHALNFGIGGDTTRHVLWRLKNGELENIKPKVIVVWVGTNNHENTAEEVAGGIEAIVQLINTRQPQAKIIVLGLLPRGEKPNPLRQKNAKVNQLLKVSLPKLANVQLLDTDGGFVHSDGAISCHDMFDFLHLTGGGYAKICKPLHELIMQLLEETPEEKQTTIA
PAFAH2 FP inh: PAFAH2 (human) inhibition; hit rate 0.99% among 340,000; Q99487; inhibition, % at 3.39 µM; recombinant PAFAH2, FP-rhodamine activity probe, fluorescence polarization;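 active = inhibition above the mean over all tested compounds plus 3 SD, cut at about 30% in these data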;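 also: inhibitors block probe labeling of enzyme so polarization drops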
Pemphigus Ab inh: blocks pemphigus antibody binding to human desmoglein-3; P32926; DSG3-coupled beads, scFv-anti-DSG3-GFP binding, flow cytometry; stronger effect = lower value; binding (percent of control), % at 10 µM; hit rate 0.48% among 310,000; AID 588358;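 active = binding more than 3 SD below its plate's average and above zero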
pPAFAH FP inh: pPAFAH (human) enzyme inhibition. Q13093. recombinant pPAFAH, FP-rhodamine probe fluorescence polarization. inhibition, % at 3.39 µM. hit rate 1.5% among 330,000. AID 463082;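 active = inhibition above the mean inhibition across the screen plus 3 SD, cut at about 25% in these data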;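 also: inhibitors block binding of the rhodamine activity-based probe so polarization drops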
PAFAH1B3 FP inh: blocks human PAF acetylhydrolase 1B catalytic subunit 3; recombinant PAFAH1B3, FP-rhodamine probe, fluorescence polarization; inhibition, % at 3.39 µM; hit rate 0.28% among 340,000;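 active = inhibition above the screen-wide average of all tested compounds plus 3 SD, cut at about 25% in these data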
PfM18AAP inh-2: confirmation of Plasmodium falciparum M18 aspartyl aminopeptidase inhibitors | shares compounds with PfM18AAP inh-1 | recombinant PfM18AAP, H-Glu-NHMec fluorogenic cleavage | inhibition, % at 7.35 µM | hit rate 28% among 2,400;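 active = mean inhibition over replicate wells above the hit cutoff set for the earlier primary screen, cut at about 29% in these data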
CTSL1 confirm: counter-screen for PFM18AAP inhibitors: confirmation of human cathepsin L inhibitors; shares compounds with PfM18AAP inh-1; purified cathepsin L1, Z-Leu-Arg-MCA fluorescence; 2,400 tested, under 10 active; inhibition, % at 5.96 µM;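 active = average inhibition across replicates above the hit cutoff set in the earlier primary screen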
Target sequence (P07711 whole entry, looked up): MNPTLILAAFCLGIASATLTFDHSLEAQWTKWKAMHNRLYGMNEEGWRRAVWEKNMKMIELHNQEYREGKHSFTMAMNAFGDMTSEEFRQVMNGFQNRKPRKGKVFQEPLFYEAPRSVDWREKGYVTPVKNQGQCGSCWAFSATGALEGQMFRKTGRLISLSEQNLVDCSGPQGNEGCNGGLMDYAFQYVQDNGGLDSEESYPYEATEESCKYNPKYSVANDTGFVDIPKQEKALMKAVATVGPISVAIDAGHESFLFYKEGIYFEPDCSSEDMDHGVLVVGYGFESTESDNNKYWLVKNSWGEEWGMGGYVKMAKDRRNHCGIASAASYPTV
A number is an active result; – = inactive; · = not tested or not shown.

SMILES	PfM18AAP inh-1	PAFAH1B2 FP inh	PAFAH2 FP inh	Pemphigus Ab inh	pPAFAH FP inh	PAFAH1B3 FP inh	PfM18AAP inh-2	CTSL1 confirm
Cc1cc(C)cc(NC(=O)Nn2cnnc2)c1	54.5	–	–	–	·	–	37.4	–
CC(=O)Nc1ccc(NC(=O)CSc2nc(N)c(NC(=O)c3ccccc3F)c(=O)[nH]2)cc1	–	–	–	–	–	–	·	·
CCOc1cc(CNc2ccccc2)cc(Br)c1OCc1ccc(F)cc1	–	–	–	·	–	–	·	·
Cc1ccc2[nH]c(CSc3ccccc3)cc(=O)c2c1	–	–	–	–	–	–	·	·
Cc1cc(C)nc(Sc2nc(Cl)nc(N(c3ccccc3)c3ccccc3)n2)n1	47	–	–	–	–	–	–	–
CNC(=O)C[C@@H]1C(=O)N(C2CCCCC2)CC1(C)C	·	·	·	–	·	·	·	·
Clc1ccc(N=c2ssnc2Cl)nc1	38.7	–	–	–	–	–	–	–
Cc1ccc(C(=S)N2CCN(Cc3ccccc3)CC2)cc1	52	–	–	–	–	–	–	–
O=C(c1ccco1)N1CCC2CC1c1c(Cl)cccc12 (configuration not stated)	·	·	·	–	·	·	·	·
COc1ccc(CC(=O)NCc2n[nH]c(=S)n2-c2cccc(C)c2)cc1	40	–	–	–	–	–	–	–
Cc1nn(-c2ccccc2)c(C)c1NC(=O)COC(=O)c1ccc(O)cc1O	–	–	–	·	·	–	·	·
Cc1cc2cc3c(=O)[nH]c(=O)[nH]c3nc2cc1C	–	·	·	·	–	·	·	·
COc1ccccc1Nc1nc2ccccc2n2cnnc12	–	–	–	–	–	–	·	·
CN(C)/N=C/C=C1\CCC/C(=C\c2ccc(F)c(F)c2)C1=O	37.8	·	·	–	–	·	–	–
O=C(Nn1c(O)c(C=C2N=c3ccccc3=N2)sc1=S)c1ccccc1Cl	54	–	–	–	–	–	–	–
COC(=O)CSc1[nH]c(=O)cc(C)c1C#N	–	–	–	–	–	–	·	·
COc1ccccc1OC(C)C(=O)Nc1ccccc1C(=O)NCc1cccnc1 (configuration not stated)	–	–	–	·	–	–	·	·
CCCCCCc1c(O)c2ccccc2[nH]c1=O	–	–	–	–	–	–	·	·
COc1ccccc1C1C2=C(N=c3s/c(=C/c4cccc(OCC(=O)O)c4)c(=O)n31)c1ccccc1CC2 (configuration not stated)	36.5	–	–	·	–	–	–	–
CC(c1nc2ccccc2c(=O)[nH]1)N1CCN(S(=O)(=O)c2ccc(F)c(Cl)c2)CC1 (configuration not stated)	·	·	·	–	·	·	·	·
O=C(CN1CCN(c2ccc(O)cc2)CC1)N1CCc2ccccc21	41.8	–	–	–	–	–	–	–
CCCCOc1ccc(/C=c2\sc3ncnn3c2=O)cc1	76	–	–	–	–	–	–	–
Cc1c(N=Nc2ccc(O)cc2)c(=O)n(-c2ccccc2)n1C	–	–	–	–	–	–	·	·
O=C(CCc1ccc(O)c(O)c1)N/N=C/c1ccc2c(c1)OCO2	79.4	–	–	–	–	–	50.3	–
CC/C(CC(=O)C(F)(F)F)=N\NC(=O)/C(C#N)=C/N(C)C	43	–	–	–	–	–	–	–
SMILES	PfM18AAP inh-1	PAFAH1B2 FP inh	PAFAH2 FP inh	Pemphigus Ab inh	pPAFAH FP inh	PAFAH1B3 FP inh	PfM18AAP inh-2	CTSL1 confirm
O=S(=O)(Nn1cnnc1)c1ccc(F)cc1	42	·	·	–	–	·	48	–
COc1ccc(OC)c(/C=N\Nc2nccs2)c1	·	–	–	–	–	–	·	·
CC(C)OC(=O)N(C)C[C@@H]1OCc2cn(nn2)CCCC(=O)N([C@@H](C)CO)C[C@H]1C	·	·	·	–	·	·	·	·
Cc1cc2nc(CN(C)C(=O)C3CCC(=O)N(C4CCCC4)C3)[nH]c2cc1C (configuration not stated)	·	·	·	–	·	·	·	·
COC(=O)C(C)Sc1ncnc2c1nnn2-c1ccc(F)cc1 (configuration not stated)	–	–	–	–	–	–	·	·
Cc1ccc(OCC(=O)NC2CCCC2)c(C)c1	–	–	–	–	–	–	·	·
CCCCCOC(=O)Nc1ccc(S(=O)(=O)Nn2cnnc2)cc1	46	–	–	–	–	–	48	–
CC(C)(C)N=Cc1c(O)ccc2oc3c(c12)CCCC3	33	–	–	–	–	–	–	–
Cc1cccc(NC(=O)C(C)OC(=O)CNC(=O)C2CCCCC2)c1 (configuration not stated)	·	·	·	–	·	·	·	·
Cc1ccc(NC(=O)CSc2ncn[nH]2)cc1	31.9	–	–	–	–	–	–	–
CC(C)n1nnnc1SCC(=O)NC1CCCC1	–	–	–	–	–	–	·	·
O=C(CSc1n[nH]c(=O)n1Cc1ccco1)Nc1ccccc1Cl	–	–	–	·	–	–	·	·
Clc1cc(Cl)cc(Nc2ncn[nH]2)c1	45	–	–	–	–	–	36	–
CCOC(=O)Cc1csc(NC(=O)CSc2nnc(-c3ccc(C)cc3)o2)n1	32	–	–	–	–	–	–	–
COCCSc1ccccc1C(=O)NCCCn1ccnc1	36	–	–	–	–	–	–	–
COc1ccc(-c2ccc(N)[n+](CCCC(=O)O)n2)cc1	·	–	–	–	–	–	·	·
CC(=O)C1=C(C)Nc2cc(C(F)(F)F)ccc2S1	36	–	–	–	–	–	–	–
Cc1ccn2c(CNCC3COCCO3)c(C(=O)N3CCCCCC3)nc2c1 (configuration not stated)	–	–	–	–	–	–	·	·
CCC(C)N(C)C1CCN(C(=S)Nc2cccc(SC)c2)CC1 (configuration not stated)	41	–	–	–	–	–	–	–
C[C@H]1CN([C@@H](C)CO)C(=O)CCCn2nncc2CO[C@H]1CN(C)C(=O)Nc1ccc2c(c1)OCO2	·	·	·	–	·	·	·	·
COc1ccc(OC2C(=O)N(CCc3ccc(OC)c(OC)c3)C2c2ccc3c(c2)OCO3)cc1 (configuration not stated)	–	–	–	–	–	–	·	·
CC(C)(C)NC(=O)CN(C(=O)CCC(=O)Nc1nccs1)c1ccccc1F	·	·	·	–	·	·	·	·
CCN(CC)S(=O)(=O)c1cc([N+](=O)[O-])ccc1NNC(=O)Nc1ccc(Cl)c(Cl)c1	50	–	–	–	–	–	–	–
O=S1(=O)N=C(N2CCOCC2)c2ccccc21	–	–	–	·	–	–	·	·
COc1cc(/C=N/N2CCN(Cc3ccccc3)CC2)cc(OC)c1OC(C)=O	36.2	–	–	–	–	–	–	–
